About 83,000 compounds went through this panel and 20% of them were active in at least one assay; those are over-represented in the sample as a whole.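 Single-concentration screen, 48 h exposure, 96-well plates. Endpoint: percent growth. Below 10 = active.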 A number with no mark means an inactive call. The source made the active and inactive calls.

The subject of the assay is NCI/ADR-RES ovarian. As to the kind of experiment: NCI-60 one-dose screen, 48 h (100 = growth as untreated, 0 = no growth, -100 = all killed). As to conditions: 10 µM unless noted.
Regarding `COc1ccc(C(=O)N2c3ccccc3Sc3ccccc32)c(OC)c1`, the growth was -0.356% (active).
To `Cc1c(-c2ccc(O)cc2)n(Cc2ccc(OCCN3CCCCCC3)cc2)c2ccc(O)cc12` belongs 85.7%.
To `Cc1ccc(Nn2c(SCC(=O)Nc3nc(-c4ccccc4)cs3)nc(C)c2C)cc1` belongs 34.4%.
Regarding `CC(C)c1ccc(C(=O)Nc2nc3ccc(O)c(CN(C)C)c3s2)cc1`, the growth was 87.8%.

The values above are taken from PubChem BioAssay (NCI).
